{
  "source": "PubChem BioAssay (Tox21)",
  "note": "Inconclusive results are not listed. A call without a number means that no potency is given here. Activity calls are given as the source filed them. Calls follow the shape of the dose curve; as a rule, active = well fitted cell-killing curve with a large enough effect in the repeat runs; inconclusive = weak or mixed curves, or effect the other way; inactive = no such curve, though single readings can be large or run the other way. Potency is read from the fitted curve at half-maximal effect.",
  "data": [
    {"assay": "qHTS assay for identifying genotoxic compounds that show differential cytotoxicity against isogenic chicken DT40 cell lines with known DNA damage response pathways - Rev3 mutant cell line (AID 743014); also: nearly all actives have a fitted effect of over 55% in size", "conditions": "chicken DT40 Rev3-/- viability, CellTiter-Glo, 40 h; series mostly up to 68.4 µM", "text": "National Center for Advancing Translational Sciences [NCATS]\nNIH Chemical Genomics Center [NCGC]\nU.S. Environmental Protection Agency [EPA]\nNational Institutes of Environmental Health Sciences [NIEHS]\nNational Toxicology Program [NTP]\nU.S. Food and Drug Administration [FDA]\nDNA repair pathways play a critical role in cellular homeostasis by repairing DNA damage induced by endogenous processes and xenobiotics. Isogenic chicken DT40 cell lines deficient in different DNA repair pathways can be used to identify genotoxic compounds and aid in characterizing the nature of the DNA damage induced. Two DNA repair-deficient cell lines with disrupted genes, Rad54/Ku70 or Rev3, were used to screen the Tox21 10K compound library. Possible genotoxicity was based on the presence of a significant increase in cytotoxicity in one or more of the DNA repair-deficient cell lines compared to that observed in the parental DNA repair-proficient cell line. CellTiter Glo viability assay (Promega, Madison, WI) was used to measure cell viability in these cells after compound treatment. This assay includes the data from the Rev3 mutant cell line.\nTox21 Assay Protocol Summary:\n300 DT40 mutant cells in 5 uL/well were dispensed into white, solid-bottom 1536-well plates using a Multidrop Combi (ThermoFisher Scientific, Waltham, MA) dispenser. After the assay plates were incubated at 37 C/5% CO2 for approximately 0.5 hour, 23 nL of compounds dissolved in DMSO, positive controls or DMSO only was transferred into the assay plate by a pintool work station (Kalypsys, San Diego, CA). The assay plates were incubated at 37 C/5% CO2 for 40 hours. After 5 uL per well of CellTiter-Glo reagent was added into each well of the assay plates, the plates were incubated for 30 min at room temperature and the luminescence intensity of the plates was measured using a ViewLux (PerkinElmer, Shelton, CT) plate reader.", "values": [
      {"molecule": "CC(=O)Nc1ccc(S(N)(=O)=O)cc1", "Potency": "inactive"},
      {"molecule": "CN(C)CCCNCCCN(C)C", "Potency": "inactive"},
      {"molecule": "CC/C=C\\CC/C=C/C(OCC)OCC", "Potency": "48.6 µM (active)"},
      {"molecule": "NCCCNCCSP(=O)(O)O", "Potency": "inactive"},
      {"molecule": "CCC=O", "Potency": "inactive"},
      {"molecule": "NC(CSCC(=O)O)C(=O)O", "note": "(stereo not given)", "Potency": "inactive"},
      {"molecule": "Brc1c(NC2=NCCN2)ccc2nccnc12", "Potency": "inactive"},
      {"molecule": "CCn1nc(C(=O)O)c(=O)c2cc3c(cc21)OCO3", "Potency": "inactive"},
      {"molecule": "CCN1CCC[C@H]1CNC(=O)c1cc(S(N)(=O)=O)ccc1OC", "Potency": "inactive"},
      {"molecule": "CCn1ccnc1CC1COc2ccccc2O1", "note": "(stereo not given)", "Potency": "inactive"},
      {"molecule": "CN1CCCC1", "Potency": "inactive"},
      {"molecule": "CN(C(=O)c1c(O)c2ccccc2n(C)c1=O)c1ccccc1", "Potency": "inactive"},
      {"molecule": "CCCc1cc(C(N)=S)ccn1", "Potency": "inactive"},
      {"molecule": "CC(=O)OCC(=O)[C@@]1(O)CCC2C3CCC4=CC(=O)CC[C@]4(C)C3[C@@H](O)C[C@@]21C", "note": "(stereo not given in full)", "Potency": "inactive"},
      {"molecule": "CC(C)(C)NCCNC(C)(C)C", "Potency": "inactive"},
      {"molecule": "CCCN(CCC)CCc1cccc2c1CC(=O)N2", "Potency": "inactive"},
      {"molecule": "Oc1ccc(C2CNCCc3c2cc(O)c(O)c3Cl)cc1", "note": "(stereo not given)", "Potency": "inactive"},
      {"molecule": "CCOC(=O)Nc1ccc(NCc2ccc(F)cc2)nc1N", "Potency": "inactive"},
      {"molecule": "CC1(C)CO[C@@H](CC(=O)O)CN1", "Potency": "inactive"},
      {"molecule": "CN1C(=O)N(C)C(O)C1O", "note": "(stereo not given)", "Potency": "inactive"},
      {"molecule": "CC(=O)OCC(CCn1cnc2cnc(N)nc21)COC(C)=O", "Potency": "inactive"},
      {"molecule": "CCCC(=O)O[C@]1(C(=O)CO)CC[C@H]2[C@@H]3CCC4=CC(=O)CC[C@]4(C)[C@H]3[C@@H](O)C[C@@]21C", "Potency": "inactive"},
      {"molecule": "CO/N=C(/C(=O)N[C@@H]1C(=O)N2C(C(=O)OCOC(=O)C(C)(C)C)=C(C)CS[C@H]12)c1csc(N)n1", "Potency": "inactive"},
      {"molecule": "CCCCC/C=C\\CCC=O", "Potency": "inactive"},
      {"molecule": "N=C(N)c1ccc2cc(OC(=O)c3ccc(N=C(N)N)cc3)ccc2c1", "Potency": "inactive"},
      {"molecule": "CCCN1CCCC[C@H]1C(=O)Nc1c(C)cccc1C", "Potency": "inactive"},
      {"molecule": "CCSC(=O)N(CC(C)C)CC(C)C", "Potency": "inactive"},
      {"molecule": "CC(C)(CC(=O)O)C(=O)O", "Potency": "inactive"},
      {"molecule": "CC(C)NC(=O)NC(C)C", "Potency": "inactive"},
      {"molecule": "C=CCS(=O)(=O)O", "Potency": "inactive"},
      {"molecule": "CC(=O)Nc1c(I)cc(I)c(C(=O)O)c1I", "Potency": "inactive"},
      {"molecule": "COc1ccc(CCN(C)CCCC(C#N)(c2cc(OC)c(OC)c(OC)c2)C(C)C)cc1OC", "note": "(stereo not given)", "Potency": "29.8 µM (active)"},
      {"molecule": "CC(C)(C)c1nnc(NS(=O)(=O)c2ccccc2)s1", "Potency": "inactive"},
      {"molecule": "OCCOc1ccc(OCCO)cc1", "Potency": "inactive"},
      {"molecule": "CC(C[N+](C)(C)C)OC(N)=O", "note": "(stereo not given)", "Potency": "inactive"},
      {"molecule": "O=C(O)CCCc1ccccc1", "Potency": "inactive"},
      {"molecule": "C/C=C(\\C)C#N", "Potency": "inactive"},
      {"molecule": "CO[Si](CCCOCC1CO1)(OC)OC", "note": "(stereo not given)", "Potency": "38.6 µM (active)"},
      {"molecule": "C[N+](C)(C)CCCCCC[N+](C)(C)C", "Potency": "inactive"},
      {"molecule": "NC(=O)Nc1ccccc1", "Potency": "inactive"}
    ]}
  ]
}
